4 molecules from PubChem BioAssay (EPA / NIEHS) can be followed below.

Conditions in all cases: mRNA level, 48 h; actives raise or lower the signal
Read-out in assay [1]: Glutamate-cysteine ligase catalytic (GCLC), GCLC (gene 2729)
In words: LTEA_HepaRG_GCLC: Life Technologies and Expression Analysis (LTEA) Assay for Glutamate-cysteine ligase catalytic (GCLC) using HepaRG (AID 2283498). The method, boiled down: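 HepaRG, 48 h exposure, 8-pt half-log series from 100 uM, 0.5% DMSO vehicle; TaqMan qRT-PCR for GCLC mRNA, housekeeping-normalized; bidirectional curve fit vs DMSO baseline.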

Read-out in assay [2]: growth arrest and DNA damage 45 (GADD45G), GADD45G (gene 10912)
The experiment in a line: LTEA_HepaRG_GADD45G: Life Technologies and Expression Analysis (LTEA) Assay for growth arrest and DNA damage 45 (GADD45G) using HepaRG (AID 2283499). The method, boiled down: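 Differentiated human HepaRG cells, 48 h post-plating, exposed 48 h in serum-free induction medium to 8 half-log concentrations (top 100 uM, 0.5% DMSO) in duplicate. GADD45G mRNA measured by Fluidigm TaqMan qRT-PCR, normalized to ACTB, GAPDH, POLR2A; bidirectional fit versus DMSO.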

Read-out in assay [3]: Glutamate-cysteine ligase regulatory (GCLM), GCLM (gene 2730)
The experiment in a line: LTEA_HepaRG_GCLM: Life Technologies and Expression Analysis (LTEA) Assay for Glutamate-cysteine ligase regulatory (GCLM) using HepaRG (AID 2283500). The method, boiled down:
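Endpoint is GCLM transcript level by qRT-PCR, normalized to three housekeeping genes, after 48 h chemical exposure of human HepaRG cells (0.5% DMSO vehicle, top 100 uM, half-log dilutions). Fitting was bidirectional relative to DMSO.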

Read-out in assay [4]: Glutathione S-transferase M3 (GSTM3), GSTM3 (gene 2947)
In words: LTEA_HepaRG_GSTM3: Life Technologies and Expression Analysis (LTEA) Assay for Glutathione S-transferase M3 (GSTM3) using HepaRG (AID 2283501). The method in brief: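 Differentiated human HepaRG cells were exposed in duplicate for 48 h in serum-free induction medium, 8 points from 100 uM top in half-log steps, 0.5% DMSO. GSTM3 mRNA was measured by TaqMan qRT-PCR, normalized to ACTB, GAPDH and POLR2A; bidirectional fit versus DMSO.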

Read-out in assay [5]: Heat shock 70 kDa protein 1 (HSPA1A), gene 3303
In words: LTEA_HepaRG_HSPA1A: Life Technologies and Expression Analysis (LTEA) Assay for Heat shock 70 kDa protein 1 (HSPA1A) using HepaRG (AID 2283502). The method, boiled down:
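Cells were plated and cultured for 48 h, then switched to serum-free induction medium. Chemicals were added at eight half-log concentrations up to 100 uM for 48 h. RNA was then isolated and HSPA1A measured by qRT-PCR with bidirectional curve fitting against DMSO.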

Read-out in assay [6]: Hypoxia-inducible factor 1-alpha (Homo sapiens) (UniProt Q16665)
In words: LTEA_HepaRG_HIF1A: Life Technologies and Expression Analysis (LTEA) Assay for Hypoxia-inducible factor 1 (HIF1A) Trancription factor using HepaRG (AID 2283503). The method, boiled down: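 HIF1A transcript level read by qRT-PCR (ACTB, GAPDH, POLR2A normalization) after 48 h chemical exposure of HepaRG cultures. Eight half-log concentrations, top 100 uM, 0.5% DMSO vehicle, duplicates; bidirectional curve fit against DMSO baseline.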

Read-out in a further assay: HGF (gene 3082)
In words: LTEA_HepaRG_HGF: Life Technologies and Expression Analysis (LTEA) Assay for Hepatocyte Growth Facto (HGF) using HepaRG (AID 2283505). The method in brief:
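Differentiated HepaRG cells in serum-free induction medium exposed 48 h in duplicate, 8 half-log concentrations from 100 uM in 0.5% DMSO. HGF mRNA by qRT-PCR, normalised to ACTB, GAPDH, POLR2A; bidirectional fitting.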

Read-out in assay [7]: Insulin Like Growth Factor 1 (IGF1), IGF1 (gene 3479)
The experiment in a line: LTEA_HepaRG_IGF1: Life Technologies and Expression Analysis (LTEA) Assay for Insulin Like Growth Factor 1 (IGF1) using HepaRG (AID 2283506). The method, boiled down: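 Cells are thawed, plated and cultured 48 h, then exposed in duplicate to chemical (highest 100 uM, half-log steps, 0.5% DMSO) for another 48 h. Total RNA is analysed by Fluidigm qRT-PCR for IGF1 expression relative to vehicle.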

Read-out in assay [8]: Insulin-like growth factor-binding protein 1 (IGFBP1), IGFBP1 (gene 3484)
In words: LTEA_HepaRG_IGFBP1: Life Technologies and Expression Analysis (LTEA) Assay for Insulin-like growth factor-binding protein 1 (IGFBP1) using HepaRG (AID 2283508). The method, boiled down:
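HepaRG cells, plated 48 h then switched to serum-free induction medium, exposed in duplicate for 48 h to 8-point half-log series from 100 uM in 0.5% DMSO. mRNA measured by qRT-PCR, normalized to ACTB/GAPDH/POLR2A; bidirectional fit versus DMSO.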

Read-out in assay [9]: Interleukin 6 (IL6), IL6 (gene 3569)
In words: LTEA_HepaRG_IL6: Life Technologies and Expression Analysis (LTEA) Assay for Interleukin 6 (IL6) using HepaRG (AID 2283509). The method in brief:
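qRT-PCR read-out of IL6 transcript, normalized to three housekeeping genes, after 48 h chemical exposure of HepaRG cells; 8-point half-log series, top 100 uM, 0.5% DMSO vehicle. Bidirectional curve fitting against DMSO baseline.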

Read-out in assay [10]: Interleukin 6 Receptor (IL6R), IL6R (gene 3570)
The experiment in a line: LTEA_HepaRG_IL6R: Life Technologies and Expression Analysis (LTEA) Assay for Interleukin 6 Receptor (IL6R) using HepaRG (AID 2283510).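 On AC50: TaqMan qRT-PCR signal normalized to ACTB GAPDH and POLR2A housekeeping genes.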 The method in brief: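 Cells were thawed, plated and cultured 48 h, then medium was changed to serum-free induction medium. Chemicals were added in duplicate (100 uM top, half-log steps, 0.5% DMSO) for 48 h. Lysates were analyzed by qRT-PCR for IL6R expression.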

Read-out in assay [11]: Potassium channel subfamily K member 1 (KCNK1), KCNK1 (gene 3775)
In words: LTEA_HepaRG_KCNK1: Life Technologies and Expression Analysis (LTEA) Assay for Potassium channel subfamily K member 1 (KCNK1) using HepaRG (AID 2283511). The method in brief: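 HepaRG, 48 h exposure, 8-pt half-log series top 100 uM, 0.5% DMSO vehicle, duplicates. Readout: KCNK1 transcript by qRT-PCR (Fluidigm array), housekeeping-normalized; bidirectional curve fit relative to DMSO baseline.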

Read-out in assay [12]: Keratin 19 (KRT19), KRT19 (gene 3880)
In words: LTEA_HepaRG_KRT19: Life Technologies and Expression Analysis (LTEA) Assay for Keratin 19 (KRT19) using HepaRG (AID 2283512). The method, boiled down: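 Differentiated HepaRG cells in serum-free induction medium, exposed 48 h in duplicate to 8 half-log concentrations up to 100 uM in 0.5% DMSO. KRT19 mRNA by qRT-PCR, normalized to ACTB, GAPDH, POLR2A; bidirectional fit vs DMSO.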

Read-out in assay [13]: JUN Transcription Factor, JUN (gene 3725)
In words: LTEA_HepaRG_JUN: Life Technologies and Expression Analysis (LTEA) Assay for JUN Transcription Factor using HepaRG (AID 2283513). The method in brief:
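Read-out is JUN transcript level by TaqMan qRT-PCR, normalized to ACTB, GAPDH and POLR2A, after 48 h chemical treatment of HepaRG cells. Concentration-response spanned eight half-log points up to 100 uM in 0.5% DMSO.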

Read-out in assay [14]: Lipase C (LIPC), LIPC (gene 3990)
In words: LTEA_HepaRG_LIPC: Life Technologies and Expression Analysis (LTEA) Assay for Lipase C (LIPC) using HepaRG (AID 2283514). The method, boiled down: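 HepaRG, 48 h exposure, 8-pt half-log series from 100 uM in 0.5% DMSO, duplicates. Readout: LIPC mRNA by Fluidigm qRT-PCR, housekeeping-normalized (ACTB/GAPDH/POLR2A). Gain or loss fitted bidirectionally against DMSO baseline.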

Read-out in assay [15]: Lipoprotein lipase (LPL), LPL (gene 4023)
The experiment in a line: LTEA_HepaRG_LPL: Life Technologies and Expression Analysis (LTEA) Assay for Lipoprotein lipase (LPL) using HepaRG (AID 2283515). The method in brief: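 HepaRG, 48 h exposure, 8-pt half-log dilutions from 100 uM, 0.5% DMSO vehicle, duplicates; qRT-PCR (Fluidigm array) of LPL mRNA vs housekeeping genes; bidirectional curve fit relative to DMSO baseline.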

Read-out in assay [16]: MicroRNA 122 (MIR122), gene 406906
The experiment in a line: LTEA_HepaRG_MIR122: Life Technologies and Expression Analysis (LTEA) Assay for MicroRNA 122 (MIR122) using HepaRG (AID 2283516). Further: the transcript read is the microRNA miR-122. The method in brief:
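Human liver HepaRG cultures receive test chemicals for 48 h at eight half-log concentrations from 100 uM. Expression is quantified by qRT-PCR with ACTB/GAPDH/POLR2A normalization and fitted bidirectionally against 0.5% DMSO.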

Read-out in assay [17]: Intercellular Adhesion Molecule 1 (ICAM1), ICAM1 (gene 3383)
In words: LTEA_HepaRG_ICAM1: Life Technologies and Expression Analysis (LTEA) Assay for Intercellular Adhesion Molecule 1 (ICAM1) using HepaRG (AID 2283507). The method in brief: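 Differentiated human HepaRG cells in serum-free induction medium exposed 48 h in duplicate to 8 half-log concentrations (top 100 uM, 0.5% DMSO). ICAM1 mRNA quantified by TaqMan qRT-PCR, normalized to ACTB, GAPDH and POLR2A; bidirectional fitting versus DMSO.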

Read-out in assay [18]: matrix metalloproteinase-10 (MMP10), MMP10 (gene 4319)
In words: LTEA_HepaRG_MMP10: Life Technologies and Expression Analysis (LTEA) Assay for matrix metalloproteinase-10 (MMP10) using HepaRG (AID 2283517). The method in brief: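 Transcript levels come from Fluidigm qRT-PCR normalized to three housekeeping genes, with curves fitted bidirectionally against 0.5% DMSO. Human HepaRG cells were dosed for 48 hours at concentrations up to 100 uM.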

Read-out in assay [19]: 3-Hydroxy-3-Methylglutaryl-CoA Synthase 2 (HMGCS2), HMGCS2 (gene 3158)
In words: LTEA_HepaRG_HMGCS2: Life Technologies and Expression Analysis (LTEA) Assay for 3-Hydroxy-3-Methylglutaryl-CoA Synthase 2 (HMGCS2) using HepaRG (AID 2283504). The method in brief: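 Human HepaRG cells in serum-free induction medium were exposed in duplicate for 48 h to 8-point half-log series from 100 uM top in 0.5% DMSO. HMGCS2 mRNA measured by TaqMan qRT-PCR, normalised to ACTB, GAPDH, POLR2A; bidirectional fit versus DMSO.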

Structures are written as SMILES. Activity calls are given as the source filed them. How the source made its calls: active means hit-call score of the fitted dose curve at least 0.9, where 1 is the maximum; inactive means score below 0.9.

Chain of Hypoxia-inducible factor 1-alpha (Homo sapiens) (Q16665 whole entry, looked up): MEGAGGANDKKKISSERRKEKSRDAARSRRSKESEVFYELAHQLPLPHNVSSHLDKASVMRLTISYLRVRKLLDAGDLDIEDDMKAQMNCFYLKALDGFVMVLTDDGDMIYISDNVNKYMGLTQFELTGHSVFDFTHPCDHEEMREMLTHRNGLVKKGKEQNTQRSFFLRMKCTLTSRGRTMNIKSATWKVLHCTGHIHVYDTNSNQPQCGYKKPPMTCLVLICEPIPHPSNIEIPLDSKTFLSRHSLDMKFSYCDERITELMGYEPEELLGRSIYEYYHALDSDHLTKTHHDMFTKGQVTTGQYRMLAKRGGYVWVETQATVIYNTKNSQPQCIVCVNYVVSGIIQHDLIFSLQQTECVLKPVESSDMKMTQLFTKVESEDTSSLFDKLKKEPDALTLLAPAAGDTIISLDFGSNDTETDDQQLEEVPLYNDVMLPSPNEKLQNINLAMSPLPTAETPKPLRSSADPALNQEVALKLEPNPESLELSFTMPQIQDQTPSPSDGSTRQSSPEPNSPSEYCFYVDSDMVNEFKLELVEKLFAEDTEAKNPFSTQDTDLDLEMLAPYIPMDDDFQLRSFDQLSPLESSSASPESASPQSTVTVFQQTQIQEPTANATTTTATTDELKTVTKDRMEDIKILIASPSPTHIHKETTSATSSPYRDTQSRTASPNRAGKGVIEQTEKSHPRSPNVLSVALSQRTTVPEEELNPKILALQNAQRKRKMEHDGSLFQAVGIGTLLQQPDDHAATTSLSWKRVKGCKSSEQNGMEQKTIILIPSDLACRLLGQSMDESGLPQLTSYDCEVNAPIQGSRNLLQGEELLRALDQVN

Consider `C/C=C/c1ccc(OC)cc1`, for which the call in [1], in assay [2], in assay [3], in assay [4], in assay [5] and in assay [6] was inactive. Further, the molecule was called inactive (with HGF (gene 3082); in assay [7]; in [8]; in [9]; in assay [10]; in [11]). The call in assay [12], in [13], in [14], in assay [15] and in assay [16] was inactive.
With `CCCCCCCCCCCCCCCCO`, the call in [1], in [2], in assay [3], in assay [4], in assay [5] and in assay [6] was inactive. The result (with HGF (gene 3082); in assay [7]; in assay [17]; in [9]; in assay [11]; in assay [12]) was inactive. Also, the outcome in assay [13], in [14], in assay [15], in [16] and in [18] was inactive. The AC50 in assay [10] is 50 µM (active).
With `S=c1[nH]c2ccccc2s1`, the result in assay [1], in assay [2], in [3], in [4], in assay [5] and in [6] was inactive. Besides, the molecule was classed as inactive (with HGF (gene 3082); in assay [7]; in assay [17]; in [9]; in assay [10]; in assay [11]). Further, the result in assay [12], in assay [13], in [14], in assay [15] and in [16] was inactive.
`Cc1c(C)c2c(c(C)c1O)CCC(C)(COc1ccc(CC3SC(=O)NC3=O)cc1)O2` (centres undefined): the AC50 is 93.6 µM (active) in assay [1]; 19.1 µM (active) in assay [2]; 50 µM (active) in assay [5]; 66.8 µM (active) in assay [6]; 68.5 µM (active) in assay [7]; 88.2 µM (active) in assay [9]. The AC50 is 92.9 µM (active) in [10]; 70.9 µM (active) in assay [13]; 25.1 µM (active) in assay [14]; 4.12 µM (active) in assay [15]; 83.9 µM (active) in [16]. The result (in [3]; in assay [4]; in assay [19]; with HGF (gene 3082); in [11]; in [12]) was inactive.
